In publication PMC4336329 (PLoS ONE, 2015):
In all, about 310,000 compounds went through this assay and about 14,000 (4.5%) showed an effect of 50% or more. The effect is printed as a negative number. This is one part of a sample in which strong results are shown more often than they occur.

What follows are compounds tested against human ether-à-go-go-related gene (hERG) potassium channel (human, UniProt Q12809) (assay: primary screen, population patch clamp on CHO cells stably expressing hERG; higher = less effect of the substance).
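Note: peak tail current of the secondary pulse compared with the same well before compound.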

human ether-à-go-go-related gene (hERG) potassium channel, sequence (Q12809 whole entry, looked up): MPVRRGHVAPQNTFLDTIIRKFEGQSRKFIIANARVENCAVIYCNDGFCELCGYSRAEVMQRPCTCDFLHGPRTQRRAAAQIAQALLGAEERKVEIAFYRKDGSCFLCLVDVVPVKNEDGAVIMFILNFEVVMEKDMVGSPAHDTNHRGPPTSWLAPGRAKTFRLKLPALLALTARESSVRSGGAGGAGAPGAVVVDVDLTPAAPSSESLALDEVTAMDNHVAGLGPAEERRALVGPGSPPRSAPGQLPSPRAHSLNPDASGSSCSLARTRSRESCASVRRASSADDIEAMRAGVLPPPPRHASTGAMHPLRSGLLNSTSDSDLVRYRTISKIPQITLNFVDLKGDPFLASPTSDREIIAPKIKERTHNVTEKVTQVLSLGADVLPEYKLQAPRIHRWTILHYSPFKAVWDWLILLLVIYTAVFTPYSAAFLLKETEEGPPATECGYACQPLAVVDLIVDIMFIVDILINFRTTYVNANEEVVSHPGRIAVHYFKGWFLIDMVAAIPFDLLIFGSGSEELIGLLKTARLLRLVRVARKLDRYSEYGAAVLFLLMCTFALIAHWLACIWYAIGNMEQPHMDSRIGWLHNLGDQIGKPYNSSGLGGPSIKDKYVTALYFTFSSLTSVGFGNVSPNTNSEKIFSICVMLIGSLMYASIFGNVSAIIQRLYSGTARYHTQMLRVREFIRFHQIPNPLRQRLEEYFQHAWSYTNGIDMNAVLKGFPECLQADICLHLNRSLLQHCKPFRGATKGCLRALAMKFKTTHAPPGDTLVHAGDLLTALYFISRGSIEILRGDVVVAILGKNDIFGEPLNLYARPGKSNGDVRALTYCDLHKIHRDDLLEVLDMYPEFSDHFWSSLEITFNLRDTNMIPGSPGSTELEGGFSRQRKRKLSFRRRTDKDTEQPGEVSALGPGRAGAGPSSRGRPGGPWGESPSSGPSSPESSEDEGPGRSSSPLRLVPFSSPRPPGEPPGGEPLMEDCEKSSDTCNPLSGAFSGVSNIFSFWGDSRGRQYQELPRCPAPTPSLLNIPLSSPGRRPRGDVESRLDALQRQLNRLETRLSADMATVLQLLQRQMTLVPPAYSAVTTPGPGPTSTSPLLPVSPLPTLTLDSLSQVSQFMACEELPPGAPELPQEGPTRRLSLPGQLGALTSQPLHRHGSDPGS

Compound	hERG current change (%, negative = inhibition) at 10uM [%]
C/C(Cn1cnc([N+](=O)[O-])n1)=N\NC(=O)c1cccc(F)c1	6.43
C/C(=N\NC(=O)CNC(=O)c1cccs1)c1ccc(Cl)c(Cl)c1	-2.25
Cc1sc2ncnc(NCCCO)c2c1C	5.08
C/C(=C\c1ccccc1)CN1CCN(Cc2ccc(C)o2)C(CCO)C1 (stereo not shown)	-13.4
CCCC(=O)N1CCC(Cc2ccccc2)CC1	9.83
CCNc1nc(NCC)nc(SCCOc2ccc(C)cc2)n1	-40.6
O=C(OCC(=O)N1CCN(C(=O)c2ccco2)CC1)c1ccccc1O	-18.2
O=C(Nc1ccccc1F)C1(c2ccccc2)CC1(Cl)Cl (stereo not shown)	-70
CN(C)CCCN1c2ccccc2Sc2ccc(Cl)cc21.Cl	-42.2
COc1cc(C2C(C(=O)c3ccc(C)o3)=C(O)C(=O)N2Cc2cccnc2)ccc1O (stereo not shown)	10.9
COc1cccc(CCNC(=O)CC2C(=O)NCCN2CC(C)(C)C)c1 (stereo not shown)	15.8
Fc1cccc(Nc2ncnc3c2cnn3-c2ccccc2)c1	12.1
O=C(NCC(=O)N1CCN(C(=O)c2ccco2)CC1)c1cccc(Cl)c1	-48.6
Cc1ccc(C(=O)N/C(=C\c2ccc(-c3cccc([N+](=O)[O-])c3)o2)C(=O)NCCCN2CCOCC2)cc1	-74.9
O=C(NCc1ccco1)c1cccc(F)c1	6.59
COc1ccc(CNCCc2c[nH]c3ccccc23)cc1OC.O=C(O)C(=O)O	-28
CC(C)c1nc2oc3c(NCc4ccccn4)ncnc3c2c2c1COC(C)(C)C2	5.62
CCc1noc(C)c1C(=O)N1CCN(S(=O)(=O)c2cccs2)CC1	-23.5
O=C(Nc1nc(-c2ccc3c(c2)OCO3)cs1)C1COc2ccccc2O1 (stereo not shown)	13.1
CC(C)CN1CCC(=O)N([C@H](COc2ccccc2)c2ccccc2)CC1	-75.3
CCN(CC(=O)NCc1cccs1)C(=O)c1ccc(S(=O)(=O)Nc2ccccc2Cl)cc1	-26.8
O=C(NCCCO)C(=O)NCC(c1ccc2c(c1)OCO2)N1CCN(c2ccc(F)cc2)CC1 (stereo not shown)	-41.4

Compound	hERG current change (%, negative = inhibition) at 10uM [%]
CCCCC[C@H]1CN(Cc2ccccc2)C(=O)[C@@H]1CC(=O)NCc1ccc(OC)cc1	-56.4
COc1ccc2nc(C)cc(Nc3ccccc3O)c2c1.Cl	-20.3
Cc1csc(Nc2ccccc2C(F)(F)F)n1	6.46
C/C(=N/NC(=O)c1cc(-c2ccccc2)nc2c(Cl)cccc12)c1cccnc1	26.1
Cc1ccccc1NC(=O)CN1CCC(C(=O)c2ccc3c(c2)OCCO3)CC1	-44.5
COCCN(C(=O)c1cc2c(s1)CCCCC2)c1c(N)n(CC(C)C)c(=O)[nH]c1=O	3.04
Cc1cc(N2CCN(c3ccc(C(F)(F)F)cc3[N+](=O)[O-])CC2)c2ccccc2n1	-88.9
Cc1nc(Nc2ccc(C(=O)O)cc2)sc1-c1ccccc1	-76.5
Cc1ccc(OCCCCN2CCCCC2)c(C)c1	-24.6
CCc1nnc(NC(=O)C2CCN(c3cnccn3)CC2)s1	4.24
O=C(NCc1ccco1)C1CC(c2ccc(Cl)cc2)=NO1 (stereo not shown)	1.47
Nc1nc(CN2CCCCCC2)nc(Nc2ccccc2)n1	-61.4
O=C(Nc1cc(C(=O)N2CCCC2)ccc1N1CCCC1)C1CC1	-12.9
CCOc1ccc(C(=O)Nc2ccccc2C#N)cc1[N+](=O)[O-]	-55.6
O=C(c1ccc(CN2CCOCC2)cc1)N1CCN(c2ccccc2F)CC1	-3.33
CCN1CCN(CCCN(Cc2ccco2)C(=S)Nc2ccccc2Cl)CC1	-53.5
NS(=O)(=O)c1ccc(CCNC(=O)/C=C/c2cccc([N+](=O)[O-])c2)cc1	-13.7
CCOC(=O)c1c(C)n(C)c2ccc(O)c(CN3CCC(C)CC3)c12	-23.2
COc1ccccc1CCNC(=O)C1CCC(=O)N(C2CCCCCC2)C1 (stereo not shown)	-7.62
COCCNC(=O)CSc1nc2cc3c(cc2c(=O)n1Cc1ccco1)OCO3	-27.4
CC(C)(C)C(=O)Nc1c2c(nn1-c1ccc(F)cc1)CSC2	13.4
Cc1cc(C)c(S(=O)(=O)N2CCCOC2CNC(=O)C(=O)NCc2cccnc2)c(C)c1 (stereo not shown)	8.23

Compound	hERG current change (%, negative = inhibition) at 10uM [%]
COC(=O)c1ccccc1NC(=O)CN1CCCCCC1	8
Cc1ccc(CNC(=O)/C=C/c2ccc(Br)o2)cc1	-26.2
COCCn1c(COc2ccc(OC)cc2)nc2ccccc21	-14.3
Cc1ccccc1-n1nnc2c(=O)oc3ccccc3c21	8.96
CN(CC(=O)Nc1ccc(C#N)cc1)Cc1ccc(Cl)cc1Cl	-66.8
O=C(N1CCN(c2ccccc2)CC1)C1(S(=O)(=O)c2ccc(Cl)cc2)CC1	-42.1
O=C1C=C(c2ccccc2)C(=O)N1Nc1ccccc1	-77.2
COc1ccc(-c2nnc(OCc3nc4ccccc4n3C)c3ccccc23)cc1	-40.2
CC(OC(=O)C1CCCCC1)C(=O)Nc1cccc([N+](=O)[O-])c1 (stereo not shown)	-4.48
CN(CC(=O)Nc1c(Cl)cccc1Cl)C(=O)Cc1cccs1	2.98
COc1ccc2oc(C(=O)OCC(=O)N3CCCC(C)C3)c(C)c2c1 (stereo not shown)	-39.4
CN(C)c1ccc(/C=N/NC(=O)c2ccc3c(c2)OCCO3)cc1	9.93
N=c1c(-c2nc3ccccc3[nH]2)cc(C(=O)c2cccs2)nn1-c1ccc(Cl)cc1	8.51
O=C(Cn1cccc1)N1CCN(C(c2ccccc2)c2ccccc2)CC1	-3.68
O=C(CCn1c(=O)c2ccccc2n(Cc2cc(=O)n3ccccc3n2)c1=O)NCc1ccco1	-4.21
CCOc1c2ccc(C(=O)N[C@H](C)C3CCCCC3)cc2nn1CCOC	-18.2
O=C(CNC(=O)c1ccco1)Nc1cccc(Cl)c1	-10.8
CC(C)(C)OC(=O)N1CCC(CC2CC(c3ccccc3)=NO2)(C(=O)O)CC1 (stereo not shown)	14.7
O=C(CNC(=O)c1cccs1)NCC(=O)OCc1ccccc1Cl	2.85
O=c1ccnc(Nc2ccc(Cl)cc2)[nH]1	-10.3
CSc1ccccc1OCc1cc(C(=O)N2CCSCC2)no1	0.366
O=C(Cn1nc(CNc2ccc(Cl)cc2)[n+]2c1CCCCC2)c1ccc(Cl)cc1.[Br-]	-8.17

Compound	hERG current change (%, negative = inhibition) at 10uM [%]
CNC(=O)c1c(NC(=O)c2ccco2)sc(C)c1C	1.42
Cc1cc(C[n+]2cc(Cl)ccc2N)c2ncccc2c1.[Br-]	-48.1
CCCC(=O)N1CCN(c2ccc(NC(=O)c3cc4ccccc4o3)cc2Cl)CC1	-56.8
FC(F)Sc1ccc(-n2c(-c3ccc(Cl)cc3)c[n+]3c2CCC3)cc1.[Br-]	-92.6
Cc1cc(C)c(C)c(S(=O)(=O)N2CCC(C(=O)Nc3ccccc3N3CCOCC3)CC2)c1C	-8.54
COc1cccc(CNC(=O)c2ccc(Cl)c(S(=O)(=O)N3CCOCC3)c2)c1	-19.5
CCCN(CCC)CC(O)Cn1cc(/C=C/C(=O)c2cccs2)c2ccccc21 (stereo not shown)	-30.7
CCN(CC)CCCn1c2c(c(SCC(=O)Nc3cccc(C(C)=O)c3)nc1=O)CCC2	-59.4
COc1cccc(-c2cc(=O)[nH][nH]2)c1	18
Cc1cccc(C)c1NC(=O)c1cc2c(=O)c3ccccc3oc2nc1C(F)(F)F	-3.38
CCOC(=O)c1[nH]c(C)c(C(=O)N2CCN(c3cccc(Cl)c3)CC2)c1C	-13.8
COC(=O)c1ccc(C(=O)OC)c(NC(=O)C(C)(C)C)c1	20.7
O=C(c1cnn2ccccc12)N1CCc2ccccc21	0.772
Cc1ccc(C)c2[nH]c(=O)c(CN(CCN3CCCC3)C(=O)Nc3ccc(F)cc3)cc12	-75.7
O=C(CCc1ccccc1)NCC(=O)N/N=C/c1ccc(O)cc1O	-8.41
CCCN(C(=O)c1cnccn1)c1c(N)n(Cc2ccccc2)c(=O)[nH]c1=O	0.0848
COc1cccc(CNC(=O)CCC2CCCN(C(=O)c3ccc(C)nc3)C2)c1 (stereo not shown)	9.47
N#Cc1c(C(F)(F)F)cc(-c2ccc(Cl)c(Cl)c2)nc1SCCN1CCOCC1	6.62
O=C(NC(=S)Nc1ccccc1N1CCCCC1)c1ccc(-c2cccc([N+](=O)[O-])c2)o1	4.88
